# In PubChem BioAssay (Tox21):
# Values without a mark were called inactive. Inconclusive results are not listed. A call without a number means that no potency is given here. Calls of active or inactive are those of the source. The call rests on the fitted dose curve; in most records, active means well fitted curve in the direction sought with a large enough effect in the repeat runs; inconclusive means weak or mixed curves; inactive means no such curve, though single readings can be large; an effect the other way counts as inactive or inconclusive. Where a SMILES comes first, the peptide text is derived from it. [ ]: non-standard residue; d: D form. pGlu = O=C1CC[C@@H](C(=O)O)N1
# Tests used:
# [1] = Human pregnane X receptor (PXR) small molecule agonists, qHTS cell viability counter screen (AID 1346977); further: nearly all actives have a fitted effect of over 50% in size
# Outline: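 Same-well viability read: CellTiter-Fluor added after 23 hr compound exposure, fluorescence measured 1 hr later. Cells were PXR-Luc HepG2 seeded at 2,000/well in 5% charcoal-stripped FBS medium, rested 5 hr before dosing at 37 C.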
# [2] = Caspase-3/7 induction in HepG2 cells by small molecules, qHTS assay (AID 1346978); further: nearly all actives have a fitted effect of over 15% in size
# Outline: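 Wild-type HepG2 cells (2,000/well) were settled 5 h at 37 C, 5% CO2, then exposed to compounds in DMSO for 17 h. Caspase-3/7 activity was read by luminescence 30 min after adding Caspase-Glo 3/7 reagent at room temperature.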
# [3] = Caspase-3/7 induction in CHO-K1 cells by small molecules, qHTS cell viability counter screen (AID 1346979); further: nearly all actives have a fitted effect of over 35% in size
# Outline: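 Cytotoxicity counter screen: CellTiter-Fluor added to compound-treated wild-type CHO-K1 cells at 16 h (37C, 5% CO2), fluorescence measured 1 h later; same wells as caspase-3/7 measurement.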
# [4] = Caspase-3/7 induction in CHO-K1 cells by small molecules, qHTS assay (AID 1346980); further: nearly all actives have a fitted effect of over 15% in size
# Outline: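 Wild-type cells were seeded at 1,500 per well and settled 5 hr at 37 C, 5% CO2, then exposed to DMSO-dissolved compounds for 17 hr. Caspase-Glo 3/7 reagent was added, and luminescence was read after 30min at room temperature.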
# [5] = Caspase-3/7 induction in HepG2 cells by small molecules, qHTS cell viability counter screen (AID 1346981); further: series mostly up to about 92 µM; nearly all actives have a fitted effect of over 30% in size
# Outline: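 Multiplexed with the caspase-3/7 assay: HepG2 cells, 16 hr compound treatment, CellTiter-Fluor viability detection by fluorescence.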
# [6] = target: Nuclear receptor subfamily 1 group I member 2 (Homo sapiens) (UniProt O75469); assay: Human pregnane X receptor (PXR) small molecule agonists, qHTS assay (AID 1346982); further: nearly all actives have a fitted effect of over 35% in size; further: potency means the concentration at half of the fitted maximal effect
# Sequence of Nuclear receptor subfamily 1 group I member 2 (Homo sapiens) (O75469 whole entry, looked up): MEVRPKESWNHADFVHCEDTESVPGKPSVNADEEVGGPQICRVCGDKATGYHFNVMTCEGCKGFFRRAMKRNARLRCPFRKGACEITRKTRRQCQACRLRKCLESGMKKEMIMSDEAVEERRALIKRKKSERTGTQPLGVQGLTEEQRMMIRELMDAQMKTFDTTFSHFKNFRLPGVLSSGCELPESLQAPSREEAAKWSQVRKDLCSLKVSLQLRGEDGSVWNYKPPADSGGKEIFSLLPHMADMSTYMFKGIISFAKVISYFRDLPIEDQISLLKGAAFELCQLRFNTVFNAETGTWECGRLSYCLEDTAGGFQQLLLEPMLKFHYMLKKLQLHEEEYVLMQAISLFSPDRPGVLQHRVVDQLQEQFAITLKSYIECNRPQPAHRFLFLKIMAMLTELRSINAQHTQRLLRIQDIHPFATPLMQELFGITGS
# Outline: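 We seeded PXR-Luc HepG2 cells in assay medium containing 5% charcoal-stripped FBS, added compounds 5 hr later, incubated 24 hr, and read luminescence with ONE-Glo reagent.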
# [7] = target: Cytochrome P450 2D6 (Homo sapiens) (UniProt P10635); assay: Cytochrome P450 Family 2 Subfamily D Member 6 (CYP2D6) small molecule antagonists: luciferase reporter qHTS assay (AID 1671196); further: nearly all actives have a fitted effect of over 50% in size; further: potency means the concentration at half of the fitted maximal effect; on activity change, negative = inhibition: series mostly up to about 120 µM
# Sequence of Cytochrome P450 2D6 (Homo sapiens) (P10635 whole entry, looked up): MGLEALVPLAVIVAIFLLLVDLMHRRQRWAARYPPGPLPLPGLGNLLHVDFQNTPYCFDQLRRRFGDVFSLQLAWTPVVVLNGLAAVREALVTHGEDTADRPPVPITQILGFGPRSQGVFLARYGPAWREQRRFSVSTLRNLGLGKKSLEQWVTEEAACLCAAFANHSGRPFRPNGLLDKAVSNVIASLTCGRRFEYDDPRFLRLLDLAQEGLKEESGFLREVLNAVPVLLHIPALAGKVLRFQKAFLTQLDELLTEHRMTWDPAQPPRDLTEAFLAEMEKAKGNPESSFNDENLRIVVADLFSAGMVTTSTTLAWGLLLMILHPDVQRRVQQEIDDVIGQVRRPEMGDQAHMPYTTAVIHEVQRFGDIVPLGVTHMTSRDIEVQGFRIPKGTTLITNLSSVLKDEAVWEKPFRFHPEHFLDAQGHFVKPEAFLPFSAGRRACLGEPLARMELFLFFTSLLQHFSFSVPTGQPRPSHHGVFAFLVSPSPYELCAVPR
# Outline: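 Luminescence (RLU), read 20 min after detection reagent, indicated CYP2D6 conversion of proluciferin to luciferin during a 1 h NADPH-dependent reaction at room temperature.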
# [8] = target: Cytochrome P450 2C19 (Homo sapiens) (UniProt P33261); assay: Cytochrome P450 Family 2 Subfamily C Member 19 (CYP2C19) small molecule antagonists: luciferase reporter qHTS assay (AID 1671197); further: nearly all actives have a fitted effect of over 65% in size; further: potency means the concentration at half of the fitted maximal effect; on activity change, negative = inhibition: series mostly up to about 120 µM
# Sequence of Cytochrome P450 2C19 (Homo sapiens) (P33261 whole entry, looked up): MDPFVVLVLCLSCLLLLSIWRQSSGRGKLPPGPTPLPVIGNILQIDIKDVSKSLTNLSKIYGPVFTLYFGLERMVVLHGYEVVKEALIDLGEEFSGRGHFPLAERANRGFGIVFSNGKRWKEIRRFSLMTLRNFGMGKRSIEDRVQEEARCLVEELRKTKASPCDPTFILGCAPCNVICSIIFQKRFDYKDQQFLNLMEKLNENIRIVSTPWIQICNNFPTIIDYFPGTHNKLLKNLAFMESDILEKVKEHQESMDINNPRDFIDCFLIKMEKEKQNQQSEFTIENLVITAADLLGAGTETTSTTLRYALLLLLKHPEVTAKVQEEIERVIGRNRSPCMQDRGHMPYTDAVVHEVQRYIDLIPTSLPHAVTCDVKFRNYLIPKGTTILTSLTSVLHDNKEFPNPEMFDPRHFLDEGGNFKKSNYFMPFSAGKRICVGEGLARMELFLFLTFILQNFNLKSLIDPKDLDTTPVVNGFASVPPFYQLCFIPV
# Outline: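 First, compounds are pinned into enzyme-substrate mix and held 10 min at room temperature. Second, NADPH regeneration solution is added and plates incubate 1 h at 37C. Third, detection reagent is added and luminescence read after 20 min.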
# [9] = target: Cytochrome P450 2C9 (Homo sapiens) (UniProt P11712); assay: Cytochrome P450 Family 2 Subfamily C Member 9 (CYP2C9) small molecule antagonists: luciferase reporter qHTS assay (AID 1671198); further: nearly all actives have a fitted effect of over 50% in size; further: potency means the concentration at half of the fitted maximal effect; on activity change, negative = inhibition: series mostly up to about 120 µM
# Sequence of Cytochrome P450 2C9 (Homo sapiens) (P11712 whole entry, looked up): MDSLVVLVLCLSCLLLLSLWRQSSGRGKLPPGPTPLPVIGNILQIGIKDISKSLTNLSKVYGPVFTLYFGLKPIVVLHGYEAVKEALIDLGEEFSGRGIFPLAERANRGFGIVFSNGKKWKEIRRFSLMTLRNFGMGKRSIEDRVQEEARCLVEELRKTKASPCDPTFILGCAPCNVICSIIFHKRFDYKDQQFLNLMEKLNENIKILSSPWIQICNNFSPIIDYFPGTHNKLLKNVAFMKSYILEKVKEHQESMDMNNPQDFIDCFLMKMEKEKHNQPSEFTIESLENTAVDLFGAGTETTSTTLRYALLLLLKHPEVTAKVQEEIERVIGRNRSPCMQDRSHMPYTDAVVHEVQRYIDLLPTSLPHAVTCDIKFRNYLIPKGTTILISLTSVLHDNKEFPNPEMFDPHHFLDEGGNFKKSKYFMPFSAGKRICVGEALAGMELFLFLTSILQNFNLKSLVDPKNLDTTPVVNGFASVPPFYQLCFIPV
# Outline: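 CYP2C9 activity was measured with a P450-Glo proluciferin substrate. Enzyme–substrate mix was held with compound for 10 min at room temperature, then NADPH regeneration solution was added for 1 h at 37C. Luciferin product was read as luminescence.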
# [10] = target: Cytochrome P450 1A2 (Homo sapiens) (UniProt P05177); assay: Cytochrome P450 Family 1 Subfamily A Member 2 (CYP1A2) small molecule antagonists: luciferase reporter qHTS assay (AID 1671199); further: nearly all actives have a fitted effect of over 50% in size; further: potency means the concentration at half of the fitted maximal effect; on activity change, negative = inhibition: series mostly up to about 120 µM
# Sequence of Cytochrome P450 1A2 (Homo sapiens) (P05177 whole entry, looked up): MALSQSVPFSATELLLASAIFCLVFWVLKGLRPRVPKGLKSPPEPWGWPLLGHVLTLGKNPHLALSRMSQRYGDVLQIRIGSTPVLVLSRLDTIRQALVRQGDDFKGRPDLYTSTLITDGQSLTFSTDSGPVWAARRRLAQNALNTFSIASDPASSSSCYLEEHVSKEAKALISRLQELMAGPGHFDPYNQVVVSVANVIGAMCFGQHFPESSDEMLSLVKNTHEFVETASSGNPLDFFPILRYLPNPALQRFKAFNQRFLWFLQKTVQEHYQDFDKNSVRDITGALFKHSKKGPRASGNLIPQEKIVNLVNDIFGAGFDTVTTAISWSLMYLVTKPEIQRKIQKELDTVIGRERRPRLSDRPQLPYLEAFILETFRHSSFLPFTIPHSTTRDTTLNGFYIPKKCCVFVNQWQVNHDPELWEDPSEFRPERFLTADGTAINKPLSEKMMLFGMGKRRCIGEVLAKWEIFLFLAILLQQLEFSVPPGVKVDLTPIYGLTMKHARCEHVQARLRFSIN
# Outline: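 CYP1A2 turnover of a luminogenic substrate was quantified after 1 h with NADPH regeneration at room temperature. Furafylline served as positive control.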
# [11] = target: Voltage-gated inwardly rectifying potassium channel KCNH2 (Homo sapiens) (UniProt Q12809); assay: Human Ether-a-go-go-Related Gene (hERG) channel small molecule antagonists: fluorescence cell-based qHTS assay (AID 1671200)
# Sequence of Voltage-gated inwardly rectifying potassium channel KCNH2 (Homo sapiens) (Q12809 whole entry, looked up): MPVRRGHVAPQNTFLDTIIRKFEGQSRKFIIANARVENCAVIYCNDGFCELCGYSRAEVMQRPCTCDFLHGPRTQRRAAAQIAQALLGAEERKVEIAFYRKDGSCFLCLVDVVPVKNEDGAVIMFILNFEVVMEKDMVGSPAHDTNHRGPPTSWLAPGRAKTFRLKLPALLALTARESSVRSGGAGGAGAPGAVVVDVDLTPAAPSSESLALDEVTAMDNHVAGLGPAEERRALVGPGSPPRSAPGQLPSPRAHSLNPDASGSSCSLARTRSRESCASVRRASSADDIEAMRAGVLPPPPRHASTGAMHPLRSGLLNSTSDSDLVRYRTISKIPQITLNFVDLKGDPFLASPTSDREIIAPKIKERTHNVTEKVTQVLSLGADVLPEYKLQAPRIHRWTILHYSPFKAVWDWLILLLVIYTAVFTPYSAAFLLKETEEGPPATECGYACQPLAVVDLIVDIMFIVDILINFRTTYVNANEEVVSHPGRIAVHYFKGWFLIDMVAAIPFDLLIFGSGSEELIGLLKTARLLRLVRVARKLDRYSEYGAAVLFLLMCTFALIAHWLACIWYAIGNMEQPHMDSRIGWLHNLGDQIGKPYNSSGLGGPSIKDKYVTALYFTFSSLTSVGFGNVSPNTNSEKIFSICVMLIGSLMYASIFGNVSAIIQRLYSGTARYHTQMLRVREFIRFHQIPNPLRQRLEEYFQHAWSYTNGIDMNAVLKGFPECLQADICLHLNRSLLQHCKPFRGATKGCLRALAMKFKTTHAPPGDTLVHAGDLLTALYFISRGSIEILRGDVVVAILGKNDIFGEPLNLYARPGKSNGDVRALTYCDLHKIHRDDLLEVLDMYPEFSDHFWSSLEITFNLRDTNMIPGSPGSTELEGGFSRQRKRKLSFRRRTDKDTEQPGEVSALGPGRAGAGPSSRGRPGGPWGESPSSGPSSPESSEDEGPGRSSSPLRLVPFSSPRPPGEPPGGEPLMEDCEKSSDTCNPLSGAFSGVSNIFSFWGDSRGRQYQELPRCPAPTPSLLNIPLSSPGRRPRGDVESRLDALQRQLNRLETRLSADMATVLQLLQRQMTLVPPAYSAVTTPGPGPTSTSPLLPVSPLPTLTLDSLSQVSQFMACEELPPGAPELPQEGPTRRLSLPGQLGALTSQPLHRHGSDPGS
# Outline: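 Thallium flux as potassium surrogate: FluxOR II dye loaded 1 h at room temperature into hERG-expressing U2OS cells, then stimulus buffer added after 10 min. Kinetic 480 nm excitation/540 nm emission read, 2 min.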
# [12] = target: Cytochrome P450 3A4 (Homo sapiens) (UniProt P08684); assay: Cytochrome P450 Family 3 Subfamily A Member 4 (CYP3A4) small molecule antagonists: luciferase reporter qHTS assay (AID 1671201)
# Sequence of Cytochrome P450 3A4 (Homo sapiens) (P08684 whole entry, looked up): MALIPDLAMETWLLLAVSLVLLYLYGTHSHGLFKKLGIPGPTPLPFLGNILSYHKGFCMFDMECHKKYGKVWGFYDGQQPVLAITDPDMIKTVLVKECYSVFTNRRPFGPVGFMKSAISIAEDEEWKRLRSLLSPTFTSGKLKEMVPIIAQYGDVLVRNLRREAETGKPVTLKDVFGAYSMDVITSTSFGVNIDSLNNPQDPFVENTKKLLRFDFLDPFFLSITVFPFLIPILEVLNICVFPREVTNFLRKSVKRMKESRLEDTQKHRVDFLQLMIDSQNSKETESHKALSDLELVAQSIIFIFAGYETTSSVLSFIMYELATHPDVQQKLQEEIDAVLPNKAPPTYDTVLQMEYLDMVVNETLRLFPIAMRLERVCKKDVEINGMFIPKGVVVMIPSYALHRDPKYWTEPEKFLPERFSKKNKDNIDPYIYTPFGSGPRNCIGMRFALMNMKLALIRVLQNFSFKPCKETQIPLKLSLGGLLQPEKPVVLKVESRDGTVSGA
# Outline: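 Recombinant human CYP3A4 converts a proluciferin substrate to luciferin over 1 h at room temperature after NADPH regeneration solution is added (compound preincubated 10 min); detection reagent stops reaction, luminescence read 20 min later as relative units.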
structure (smiles),measurement,setting,value
Cc1ccccc1N=C(N)N=C(N)N,Potency,[1],inactive
same,outcome,[2],inactive
same,Potency,[3],inactive
same,outcome,[4],inactive
same,Potency,[5],inactive
same,Potency,[6],inactive
same,Potency,[7],7.96 µM (active)
same,Potency,[8],inactive
same,Potency,[9],inactive
same,Potency,[10],inactive
same,Potency,[11],inactive
CC(C)CC(C)(N)C#N (stereo unspecified),Potency,[1],inactive
same,outcome,[2],inactive
same,Potency,[3],inactive
same,outcome,[4],inactive
same,Potency,[5],inactive
same,Potency,[6],inactive
same,Potency,[7],inactive
same,Potency,[8],inactive
same,Potency,[9],inactive
same,Potency,[10],inactive
same,Potency,[11],inactive
CCCCCCC#CC(=O)OC,Potency,[1],inactive
same,outcome,[2],inactive
same,Potency,[3],inactive
same,outcome,[4],inactive
same,Potency,[5],inactive
same,Potency,[6],inactive
same,Potency,[7],inactive
same,Potency,[8],inactive
same,Potency,[9],inactive
same,Potency,[11],inactive
CCCCN1C=CN(C)C1,"activity change, negative = cytotoxicity",[1],-1.91% [at 19 µM]
same,caspase activation,[2],1.6% [at 19 µM]
same,"activity change, negative = cytotoxicity",[3],5.38% [at 19 µM]
same,caspase-3/7 activation,[4],0.127% [at 19 µM]
same,"activity change, negative = cytotoxicity",[5],-0.522% [at 19 µM]
same,activation,[6],3.9% [at 19 µM]
same,"activity change, negative = inhibition",[7],-17.2% [at 23.6 µM]
same,"activity change, negative = inhibition",[11],-0.505% [at 15.8 µM]
COc1ccnc(CS(=O)c2nc3cc(OC(F)F)ccc3[nH]2)c1OC (stereo unspecified),Potency,[1],inactive
same,outcome,[2],inactive
same,Potency,[3],inactive
same,outcome,[4],inactive
same,Potency,[5],inactive
same,Potency,[6],24.5 µM (active)
same,Potency,[7],12.7 µM (active)
same,Potency,[8],8.99 µM (active)
same,Potency,[10],35.8 µM (active)
COc1cc(-c2ccc(=O)[nH]n2)ccc1OC(F)F,Potency,[1],inactive
same,outcome,[2],inactive
same,Potency,[3],inactive
same,outcome,[4],inactive
same,Potency,[5],inactive
same,Potency,[6],4.73 µM (active)
same,Potency,[7],4.36 µM (active)
same,Potency,[9],inactive
same,Potency,[11],inactive
COCCOCC(OC)OC,Potency,[1],inactive
same,outcome,[2],inactive
same,Potency,[3],inactive
same,outcome,[4],inactive
same,Potency,[5],inactive
same,Potency,[6],inactive
same,Potency,[7],inactive
same,Potency,[8],inactive
same,Potency,[9],inactive
same,Potency,[10],inactive
same,Potency,[11],inactive
same,Potency,[12],inactive
CC(C)(CCC(=O)O)C(=O)O,Potency,[1],inactive
same,outcome,[2],inactive
same,Potency,[3],inactive
same,outcome,[4],inactive
same,Potency,[5],inactive
same,Potency,[6],inactive
same,Potency,[8],inactive
same,Potency,[9],inactive
same,Potency,[10],28.6 µM (active)
same,Potency,[11],inactive
CCNC(=O)[C@@H]1CCCN1C(=O)[C@H](CCCN=C(N)N)NC(=O)[C@H](CC(C)C)NC(=O)CNC(=O)[C@H](Cc1ccc(O)cc1)NC(=O)[C@H](CO)NC(=O)[C@H](Cc1c[nH]c2ccccc12)NC(=O)[C@H](Cc1cnc[nH]1)NC(=O)[C@@H]1CCC(=O)N1 ([pGlu]HWSYGLRP-NHEt),Potency,[1],inactive
same,outcome,[2],inactive
same,Potency,[3],inactive
same,outcome,[4],inactive
same,Potency,[5],inactive
same,Potency,[6],inactive
same,Potency,[8],inactive
same,Potency,[9],inactive
same,Potency,[10],inactive
same,Potency,[11],inactive
Clc1cc(Cl)cc(Cl)c1,Potency,[1],inactive
same,outcome,[2],inactive
same,Potency,[3],inactive
same,outcome,[4],inactive
same,Potency,[5],inactive
same,Potency,[6],inactive
same,Potency,[7],inactive
same,Potency,[9],inactive
same,Potency,[10],inactive
same,Potency,[11],inactive
same,Potency,[12],inactive
O=S(=O)(O)c1cccc2ccccc12,Potency,[1],inactive
same,outcome,[2],inactive
same,Potency,[3],inactive
same,outcome,[4],inactive
same,Potency,[5],inactive
same,Potency,[6],inactive
same,Potency,[7],inactive
same,Potency,[11],inactive
same,Potency,[12],inactive
Cc1cc(C)c(N=Nc2c(O)c(S(=O)(=O)O)cc3cc(S(=O)(=O)O)ccc23)cc1C,"activity change, negative = cytotoxicity",[1],-25% [at 8.39 µM]
same,caspase activation,[2],-0.299% [at 8.39 µM]
same,"activity change, negative = cytotoxicity",[3],-8.22% [at 8.39 µM]
same,caspase-3/7 activation,[4],-0.604% [at 8.39 µM]
same,"activity change, negative = cytotoxicity",[5],-13.8% [at 8.39 µM]
same,activation,[6],-9.92% [at 8.39 µM]
same,"activity change, negative = inhibition",[7],-11.1% [at 10.5 µM]
same,"activity change, negative = inhibition",[8],9.38% [at 10.5 µM]
same,"activity change, negative = inhibition",[9],1.8% [at 10.5 µM]
same,"activity change, negative = inhibition",[11],-0.475% [at 6.97 µM]
CCCn1cc[n+](C)c1C,Potency,[1],inactive
same,outcome,[2],inactive
same,Potency,[3],inactive
same,outcome,[4],inactive
same,Potency,[5],inactive
same,Potency,[6],inactive
same,Potency,[7],inactive
same,Potency,[8],inactive
same,Potency,[9],inactive
same,Potency,[11],inactive
same,Potency,[12],inactive
OCCCCCO,Potency,[1],inactive
same,outcome,[2],inactive
same,Potency,[3],inactive
same,outcome,[4],inactive
same,Potency,[5],inactive
same,Potency,[6],inactive
same,Potency,[8],inactive
same,Potency,[9],inactive
same,Potency,[10],inactive
same,Potency,[11],inactive
NC(=O)Cc1cccc2ccccc12,Potency,[1],inactive
same,outcome,[2],inactive
same,Potency,[3],inactive
same,outcome,[4],inactive
same,Potency,[5],inactive
same,Potency,[6],inactive
same,Potency,[7],inactive
same,Potency,[8],inactive
same,Potency,[9],inactive
same,Potency,[11],inactive
same,Potency,[12],inactive
CCCCOCCOC(=O)CCCCCCCCC(=O)OCCOCCCC,Potency,[1],inactive
same,outcome,[2],inactive
same,Potency,[3],inactive
same,outcome,[4],inactive
same,Potency,[5],inactive
same,Potency,[6],inactive
same,Potency,[7],inactive
same,Potency,[8],31.7 µM (active)
same,Potency,[9],35.6 µM (active)
same,Potency,[11],inactive
same,Potency,[12],inactive
CCCOC(=O)CC,Potency,[1],inactive
same,outcome,[2],inactive
same,Potency,[3],inactive
same,outcome,[4],inactive
same,Potency,[5],inactive
same,Potency,[6],inactive
same,Potency,[7],inactive
same,Potency,[8],inactive
same,Potency,[10],35.5 µM (active)
same,Potency,[11],inactive
CCCC(C)C(=O)OCC (stereo unspecified),Potency,[1],inactive
same,outcome,[2],inactive
same,Potency,[3],inactive
same,outcome,[4],inactive
same,Potency,[5],inactive
same,Potency,[6],inactive
same,Potency,[7],inactive
same,Potency,[8],inactive
same,Potency,[9],inactive
same,Potency,[10],inactive
same,Potency,[11],inactive
same,Potency,[12],inactive
CCCCCCCCCCCCSC,Potency,[1],inactive
same,outcome,[2],inactive
same,Potency,[3],inactive
same,outcome,[4],inactive
same,Potency,[5],inactive
same,Potency,[6],inactive
same,Potency,[7],inactive
same,Potency,[8],inactive
same,Potency,[9],inactive
same,Potency,[11],inactive
same,Potency,[12],inactive
